# Assay outcomes as filed in PubChem BioAssay.
# Sampled rows, rich in hits. Any-hit rate of the full collection: about 8.2%.
# KB-3-1 tox: qHTS assay for MDR1-selective chemotherapeutics: Primary screen using the parental adenocarcinoma cell KB-3-1; Potency, µM (highest dose often 46.1 µM), most hits filed as cytotoxic; AID 1347075, 2019; KB-3-1 viability, CellTiter-Glo ATP luminescence, 72 h; hit rate 1.4% among 400,000; further: on the % scale 0 is the no-effect control and ±100 the full control effect; nearly all actives have a fitted effect of over 60% in size
#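 KB-3-1 parental drug-naive adenocarcinoma cells in DMEM/10% FBS, incubated 72 h at 37 C with pin-transferred compounds across a concentration series. Viability by CellTiter-Glo luminescence; concentration-response curves fitted after normalization.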
# KB-V1 MDR tox: qHTS assay for MDR1-selective chemotherapeutics: Primary screen using the drug-selected MDR subline cells KB-V1; hit rate 3.4% among 400,000; KB-V1 MDR cells viability, CellTiter-Glo, 72 h; Potency, µM (series often up to 46.1 µM), actives largely listed as cytotoxic; AID 1347076, 2019; further: on the % scale 0 is the no-effect control and ±100 the full control effect; nearly all actives have a fitted effect of over 60% in size
#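 Cells of the MDR subline KB-V1 are plated, dosed with compound at multiple concentrations, and incubated 72 h at 37 degrees C; CellTiter-Glo is then added and luminescence read after 10 min.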
# SW480 rerep: A quantitative high throughput screen for small molecules that induce DNA re-replication in SW480 colon adenocarcinoma cells | SW480 DNA re-replication, Hoechst DNA content imaging, 48 h | Potency, µM (series often up to 46.1 µM), for inactives: top-dose re-replication activation, hits mostly activators | hit rate 1.8% among 340,000; further: % of control where 0% means no effect; nearly all actives have a fitted effect of over 55% in size
#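 DNA re-replication was detected as more nuclei of elevated Hoechst intensity after 48 hr exposure to compound (23 nL pinned per well of 250 cells).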
# ELG1 DNA repair: qHTS screen for small molecules that inhibit ELG1-dependent DNA repair in human embryonic kidney (HEK293T) cells expressing luciferase-tagged ELG1. HEK293T ELG1-luciferase reporter, luminescence, 16 h; DNA damage induced by 5-fluorouridine. AID 504467, 2011. hit rate 2.3% among 330,000. Potency, µM (doses to about 46.1 µM), for the others: top-dose activity change, negative = inhibition, usual class: inhibitors; further: on the % scale 0 is the no-effect control and ±100 the full control effect; nearly all actives have a fitted effect of over 55% in size
#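 Quantitative HTS, concentration-response format. 2,000 cells/well co-treated with 5-fluorouridine and compound, 16 hr in 5% CO2 at 37 °C; ONE-Glo luminescence read after 30 min.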
# MCF10A rerep: A quantitative high throughput screen for small molecules that induce DNA re-replication in MCF 10a normal breast cells; MCF 10A DNA re-replication, Hoechst nuclear intensity, 48 h; Potency, µM (titrated, usually from 46.1 µM), for the others: at the highest dose activity, positive = re-replication, hits mostly activators; hit rate 2.9% among 350,000; AID 624296, 2012; further: % of control where 0% means no effect; nearly all actives have a fitted effect of over 50% in size
# Active calls of the source: *; i = inactive; ? = inconclusive; · = no result given; [ ] = another dose, or the depositor's remark. The call rests on the fitted dose curve; in most records, active means well fitted curve in the direction sought with a large enough effect; inconclusive means small, poorly fitted or top-dose-only effect, or another doubt; inactive means no such curve, though single readings can be large; an effect the other way counts as inactive or inconclusive. Potency means the concentration at half of the fitted maximal effect.
SMILES,KB-3-1 tox,KB-V1 MDR tox,SW480 rerep,ELG1 DNA repair,MCF10A rerep
Cc1ccccc1NC(=O)Cc1nc(COC(=O)Cc2cccc(C(F)(F)F)c2)cs1,i,i,·,·,·
O=C(NCc1ccc2c(c1)OCO2)C1CCN(c2ccc(S(=O)(=O)N3CCCC3)cc2)CC1,?,2.59µM*,6.1%,?,2.5%
Cc1cc(C)nc(NC(=O)c2c(F)c(F)c(F)c(C(=O)Nc3cc(C)cc(C)n3)c2F)c1,?,i,?,·,8.2µM*
CCCCn1c(-c2ccc(Br)cc2F)nc2c1c(=O)[nH]c(=O)n2CC(C)C,i,i,1.4%,?,18.4µM*
Cc1ccc(N2C(=O)CSC23C(=O)N(CC(=O)Nc2ccccc2F)c2ccccc23)cc1C (centres undefined),i,?,·,·,·
Cc1onc(-c2ccccc2)c1C(=O)N1CCN(Cc2ccccc2)CC1,i,23.1µM*,-0.4%,-16.5%,2.9%
CCOC(=O)N1CCN(CC(=O)Nc2nc3ccc(OC)cc3s2)CC1,i,i,-4.0%,14.6µM*,2.1%
CC1CC(C)(C)NC(=S)N1CCC(=O)Nc1ccc2c(c1)OCCO2 (centres undefined),23.1µM*,?,?,19.1%,?
COc1cccc(/C=C2\SC(=S)N(CCCC(=O)N3CCCCC3CCO)C2=O)c1 (centres undefined),i,i,2.9%,?,?
CCN(CC)S(=O)(=O)c1ccc(C)c(NC(=S)Nc2cccc(S(=O)(=O)N3CCCCCC3)c2)c1,?,?,0.2%,-25.3%,14.3%
COc1ccc(N2CCN(C(CNC(=O)C(=O)NCc3ccc4c(c3)OCO4)c3ccco3)CC2)cc1 (centres undefined),i,?,-7.5%,7.3µM*,?
O=C(C[C@H]1C[C@@H]2c3cc(NC(=O)Nc4ccccc4)ccc3O[C@@H]2[C@@H](CO)O1)NCC1CC1,i,i,·,·,·
OC[C@@H]1[C@@H](c2ccccc2)C(c2ccccc2)=NN1c1ccccc1,i,i,?,?,?
O=C1c2[nH]c3ccccc3c2CC1N1C(=O)c2ccccc2C1=O (centres undefined),i,i,·,·,·
CCOc1ccc(CNC(=O)C(=O)c2cn(CC(=O)N3CCOCC3)c3ccccc23)cc1OC,i,i,-1.5%,2.2%,-0.9%
CC/C(=N/NS(=O)(=O)c1ccc(Cl)cc1)c1ccc(O)cc1,i,i,·,6.7%,0.0%
CC1CCCN(c2ncnc3c2nnn3C)C1 (centres undefined),i,i,·,·,·
Cn1c(SCc2ccc(F)cc2)nc2ccc(C(=O)NCc3ccc(F)cc3)cc21,i,i,·,·,·
Cc1cnc(NC(=O)c2nn(C)cc2[N+](=O)[O-])s1,?,?,3.66µM*,15.4%,4.11µM*
O=[N+]([O-])c1ccc(Cl)c(CN2CCN(c3ncc(Cc4ccccc4)cn3)CC2)c1,?,5.17µM*,·,·,·
OCC1(Cc2ccccc2)CCCN(Cc2ccc3c(c2)OCCO3)C1 (centres undefined),i,i,-5.8%,-7.5%,9.4%
CCSc1ccc([C@@H]2[C@@H]3C(=O)N(CC)C(=O)[C@@H]3[C@]3(C(=O)OC)CCCCN23)cc1,i,i,0.8%,-3.6%,-0.7%
CC1CCN(c2ccc(C(=O)NCCc3ccccc3)cn2)CC1,i,13µM*,9.7%,?,10.7%
CCOc1ccc(S(=O)(=O)NCCC(=O)NCc2ccc(OC)c(OC)c2)cc1,i,i,10.6%,-7.2%,8.6%
O=C(COc1ccc(/C=N/NC(=O)c2cc3ccccc3o2)cc1Cl)Nc1ccccc1,7.31µM*,9.2µM*,7.6%,?,?
SMILES,KB-3-1 tox,KB-V1 MDR tox,SW480 rerep,ELG1 DNA repair,MCF10A rerep
COc1ccc(C)c2sc(N(CCCN(C)C)C(=O)CS(=O)(=O)c3ccc(F)cc3)nc12,i,i,-20.1%,2.8%,3.66µM*
O=C(Cc1ccc(S(=O)(=O)N2CCOCC2)s1)N(Cc1ccccc1)c1ccccc1,?,i,-0.5%,?,?
O=C(CSc1ccc2c(c1)OCCO2)N1CCN(c2ccccc2)CC1,i,?,-10.4%,?,-1.8%
O=C(Cn1ncc2ccsc2c1=O)N1CCN(c2ccccc2F)CC1,i,i,·,·,·
O=C(c1ncn[nH]1)N1CCN(c2nc(-c3ccccc3)cs2)CC1,i,i,?,1.4%,1.0%
OCCNCc1ccc(OCc2ccc(Cl)cc2Cl)cc1,i,i,4.11µM*,?,?
Cc1cc2cc(CN(Cc3ccc4c(c3)OCO4)Cc3nnnn3C3CCCC3)c(=O)[nH]c2cc1C,i,?,-2.0%,?,-2.6%
COc1ccc(C)cc1NC(=O)Nc1ccc2c(c1)CCC2,i,i,-9.2%,8.6%,23.1µM*
CCOc1ccc(CCNC(=O)CN(C)S(=O)(=O)c2cccs2)cc1OCC,i,4.61µM*,1.0%,-1.2%,6.3%
O=C(NNC(=S)Nc1ccc(F)cc1)c1ccccc1OC(F)F,i,?,-11.2%,-21.2%,2.0%
O=C(NCc1cccnc1)C1CCN(c2ccc(S(=O)(=O)N3CCOCC3)cc2Cl)CC1,23.1µM*,i,?,16.4µM*,10.7%
O=C(Nc1ccc([N+](=O)[O-])cc1Cl)c1cccc([N+](=O)[O-])c1,i,i,·,·,·
O=C(Cn1nc(C(F)(F)F)c2c1CCC2)N1CCN(c2ccccc2)CC1,i,16.4µM*,-4.7%,-15.0%,?
CN(C)/C=N/c1nc2ncc(-c3ccc(Cl)cc3)c(/N=C/N(C)C)n2n1,?,6.51µM*,-3.5%,-5.7%,1.5%
CC(/C=C/c1ccc(N(C)C)cc1)=N\N=C1\NC(=O)CC(C(=O)Nc2ccccc2)S1 (centres undefined),i,i,?,?,11.6µM*
COc1nc(NC2OC(CO)C(O)C(O)C2O)c(N)c(=O)[nH]1 (centres undefined),i,i,-4.1%,·,-4.4%
COc1cccc(N2CCc3c(C)nc4ccc(Cl)cc4c32)c1,?,16.4µM*,?,23.1µM*,?
O=C(CN1CCN(CC(=O)Nc2ccc(OCc3ccccc3)cc2)CC1)Nc1ccc(F)cc1,i,3.66µM*,13.4%,·,28.1%
Cn1c(SCC(=O)Nc2nc(C(C)(C)C)cs2)nnc1C1CC1,i,i,-30.9%,?,6.51µM*
O=C(NCc1cccnc1)NC1(C(F)(F)F)Oc2ccc(Cl)cc2O1 (centres undefined),?,3.26µM*,12.9%,?,10.7%
COc1ccc(/C=N/OC(=O)Nc2ccccc2OC)cc1,10.3µM*,9.2µM*,?,?,7.31µM*
COc1ccc(-c2cc3cc(OC)c(OC)cc3c(C)n2)cc1C,i,i,0.0%,3.0%,6.7%
CCOc1ccc(-c2nc(Cn3c(=O)cc(-c4ccccc4)c4c(C)nn(C)c43)c(C)o2)cc1OC,i,i,·,·,·
CCCCCCn1c(=O)n2n(c1=O)[C@@H]1CN(S(=O)(=O)c3ccc(C)cc3)C[C@]1(O)[C@@H](OC(=O)NCc1ccccc1)C2,?,i,·,·,·
